Consider 35 compounds from PubChem BioAssay (NCI).

This is part of a sample that, as a whole, favours compounds with a hit. Of some 83,000 tested, about 20% had one in any assay.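 Percent growth is the endpoint: 0 to 100 indicates growth inhibition (40 means 60% inhibition), 0 means no net growth, and negative values indicate cell death.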 The source made the active and inactive calls. The calls were made as follows: active = growth percent below 10; inactive = the rest.

This assay deals with A498 renal. Briefly: NCI-60 one-dose screen, 48 h (100 = growth as untreated, 0 = no growth, -100 = all killed). Conditions: 10 µM unless noted.
As for `O=c1cc(Cc2ccc([N+](=O)[O-])cc2)[nH]c(=O)[nH]1`, the growth was 110% (inactive).

For the compound `Cc1csc(NC(c2ccccc2)c2c(C)nc3ccccn23)n1` (stereo not given), the growth is 70.9% (inactive).

As to `Cc1ccc(/C=C2\CN(C(=O)CCN3CCC(=NO)CC3)C/C(=C\c3ccc(C)cc3)C2=O)cc1`, the growth was 46.6% (inactive).

Turning to `O=C1Nc2ccc3c(c2/C1=C\c1cc2c(cc1Br)OCO2)OCO3`, the growth was 19.1% (inactive).

As for `CCN(CC)c1ccc(CNc2ccnc3ccccc23)cc1`, the growth is 48.2% (inactive).

For `CN(CCCCN(C[C@H]1Cc2ncccc2CN1)[C@H]1CCCc2cccnc21)C1CCC(F)(F)CC1`, the growth was 99.4% (inactive).

As for `ClC(Cl)c1nc(-c2ccccc2)nc2cc(-c3ccccc3)nn12`, the growth was 80.7% (inactive).

Consider `O=[N+]([O-])c1ccc(OCCCOc2ccccc2)cc1`, for which the growth is 102% (inactive).

In the case of `N#C/C(=C1C=C/C(=N/O)C(Cl)=C/1)c1ccc(Cl)cc1`, the growth was 88.1% (inactive).

Turning to `CCCCC(CC)OC(=O)C(Br)CC` (stereo not given), the growth was 97.4% (inactive).

On to `C=C[C@@H]1C[C@@H]2Cc3c(C)cc(C)cc3N1O2`, for which the growth is 95.1% (inactive).

Take `C=C[C@@H]1C[C@@H]2Cc3ccccc3N1O2`: the growth was 107% (inactive).

Take `CC(=O)OC[C@]12CC[C@H]3[C@@H](C[C@H]4O[C@]45CC=CC(=O)[C@]35C)[C@]1(O)CC[C@@]2(O)[C@@](C)(O)C1CC(C)=C(C)C(=O)O1` (stereo not given in full): the growth is -76.2% (active).

On to `CO[C@H]1NC(=O)N(S(=O)(=O)c2ccc(Cl)cc2)[C@@H]1OC`, for which the growth was 112% (inactive).

Regarding `COC(=O)c1cc2cc(-c3ccc(OC)cc3)cnc2[nH]1`, the growth was 28.1% (inactive).

For `O=C(Nc1cccc(-n2cc(-c3ccncc3)c(-c3ccc(Cl)c(O)c3)n2)c1)Nc1cc(C(F)(F)F)cc(C(F)(F)F)c1`, the growth was -18.6% (active).

On to `C[n+]1c(/C=C/c2c(O)ccc3ccccc23)ccc2ccccc21`, for which the growth is 52.9% (inactive).

For the compound `COc1ccc(-c2cn(-c3cccc(C(=O)/C=C/c4cc(OC)c(OC)c(OC)c4)c3)c(=O)[nH]2)cc1OC`, the growth was 90.3% (inactive).

`C=C[C@@H]1C[C@H](O)Cc2c(C)cc(C)cc2N1`: the growth was 89.9% (inactive).

`O=C(O)Cc1cccc(=O)c(O)c1C(=O)O`: the growth is 114% (inactive).

For `COc1cc(/C=C/C(=O)c2ccc(Nc3ncnc4cc(OC)c(OC)cc34)cc2)cc(OC)c1`, the growth was 95.8% (inactive).

For `COC1=C(OC)C(=O)C(CCCCCCCCCC[P+](c2ccccc2)(c2ccccc2)c2ccccc2)=C(C)C1=O`, the growth was -44.1% (active).

On to `C=C[C@@H]1C[C@H](O)Cc2ccccc2N1`, for which the growth is 99.9% (inactive).

Consider `O=S(=O)(CC(O)(c1ccccc1)c1ccccc1)CC(O)(c1ccccc1)c1ccccc1`, for which the growth was 98.7% (inactive).

As to `CCN(CC)CCCC(C)Nc1c2ccc(Cl)cc2nc2cc(OC)c(OC)cc12` (stereo not given), the growth is 54.6% (inactive).

Take `CCCCCCCCCCCC(=O)NCCC[N+](C)(C)CC(=O)[O-]`: the growth was 91% (inactive).

As to `CCOC(=O)/C(C#N)=C1/C(=O)Nc2ccccc21`, the growth was 132% (inactive).

For the compound `Cn1c(=O)c2[nH]c(C3CC=CCC3)nc2n(C)c1=O` (stereo not given), the growth is 105% (inactive).

On to `O=[N+]([O-])c1cc(S(=O)(=O)Oc2ccccc2)ccc1Cl`, for which the growth is 96.7% (inactive).

Turning to `C=C(C)[C@@H]1C[C@H](O)Cc2cc(F)ccc2N1`, the growth is 111% (inactive).

`COc1ccc2c(c1)[nH]c(=O)c1c3cccc(F)c3cn21`: the growth is 59.3% (inactive).

With `CN(C)c1nc2c(N)ncnc2n1C1OC(CO)C(O)C1O` (stereo not given), the growth is 114% (inactive).

Turning to `O=C1NN(C(=O)c2ccc(Cl)cc2)C(c2ccccc2)=N/C1=C\c1ccc(F)cc1`, the growth was 73.1% (inactive).

Take `O=C1/C(=C/c2ccc(Cl)cc2)CN(Cc2cn(CCNc3ccnc4cc(Cl)ccc34)nn2)C/C1=C\c1ccc(Cl)cc1`: the growth was -100% (active).

On to `NC(=S)N/N=C1\CCCC(C(F)(F)F)C1` (stereo not given), for which the growth is 128% (inactive).
